# According to PubChem BioAssay:
# The source made the active and inactive calls.
# Legend:
# [1] = optical density shifts of acrAB sulA E. coli – strain DRC41, OD650, 48 h, E. coli filamentation inducer project, primary screen (AID 1152); conditions: higher = more signal, called active from +8 up or from −8 down;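 note: E. coli MC1000 strain DRC41 lacking acrAB efflux pump and sulA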
# [2] = probe aLefty1 binding on compound microarray – biochemical, small-molecule microarray, 635/667 nm fluorescence, primary screen (AID 1153); conditions: higher = more signal;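 note: score merges spot fluorescence with signal-to-noise ratio from the scanned slide images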
# [3] = plasmodial surface anion channel blockers, osmotic lysis – cell-based, P. falciparum Indochina, OD700, 1 h, primary screen (AID 1154); conditions: P. falciparum Indochina infected RBC osmotic lysis, higher = more signal, called active from +8 up or from −8 down
# [4] = plasmodial surface anion channel blockers, osmotic lysis – cell-based, P. falciparum Indochina, OD700, 2 h, primary screen (AID 1155);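 note: lysis reports solute entry through the parasite surface anion channel PSAC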; conditions: P. falciparum Indochina infected erythrocytes, higher = more signal, called active from +8 up or from −8 down
# [5] = changes in parasitized red cell lysis, either direction – P. falciparum Indochina, OD700, 3 h, PSAC antagonist project, primary screen (AID 1156); conditions: P. falciparum-infected erythrocytes, osmotic lysis, higher = more signal, called active from +8 up or from −8 down
# [6] = plasmodial surface anion channel blockers, osmotic lysis – cell-based, P. falciparum Indochina, OD700, 18 h, primary screen (AID 1157); conditions: P. falciparum Indochina infected erythrocytes, osmotic lysis OD700, 18 h; higher = more signal, called active from +8 up or from −8 down
# [7] = S6 kinase pathway phospho-S6 level changes – cell-based, A549, cytoblot, luminescence, serum-stimulated, primary screen (AID 1158); conditions: 5 h, higher = more signal;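 note: serum-stimulated A549 lung adenocarcinoma cells; signal is phosphorylated S6 detected by cytoblot immunostaining with HRP secondary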
# [8] = molecular target: NADPH oxidase 2 (Homo sapiens) (UniProt P04839); test: compounds shifting NOX2 Amplex Red fluorescence – cell-based, HEK293-NOX2, PMA-stimulated, NOX inhibitor project, primary screen (AID 1159); conditions: 45 min, higher = more signal, called active from +8 up or from −8 down; note: test concentration not given here
# Sequence of NADPH oxidase 2 (Homo sapiens) (P04839 whole entry, looked up): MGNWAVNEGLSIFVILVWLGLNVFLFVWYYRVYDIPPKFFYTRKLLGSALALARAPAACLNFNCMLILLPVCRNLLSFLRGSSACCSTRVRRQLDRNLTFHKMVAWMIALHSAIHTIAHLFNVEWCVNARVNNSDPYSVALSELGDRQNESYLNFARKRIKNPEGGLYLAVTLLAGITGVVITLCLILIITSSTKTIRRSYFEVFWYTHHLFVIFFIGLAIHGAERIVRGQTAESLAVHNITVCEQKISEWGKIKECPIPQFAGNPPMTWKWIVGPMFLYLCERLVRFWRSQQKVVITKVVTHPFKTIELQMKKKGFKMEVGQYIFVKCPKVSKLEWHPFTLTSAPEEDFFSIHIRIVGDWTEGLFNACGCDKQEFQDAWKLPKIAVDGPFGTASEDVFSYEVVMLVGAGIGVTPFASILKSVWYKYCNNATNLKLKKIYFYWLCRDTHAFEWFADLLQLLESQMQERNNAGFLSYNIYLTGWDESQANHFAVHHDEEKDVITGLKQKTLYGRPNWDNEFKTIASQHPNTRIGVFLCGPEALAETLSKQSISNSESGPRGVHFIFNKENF
# [9] = molecular target: NADPH oxidase 4 (Homo sapiens) (UniProt Q9NPH5); test: compounds shifting NOX4 Amplex Red fluorescence – cell-based, HEK293-NOX4, tetracycline-induced, NOX inhibitor project, primary screen (AID 1160); conditions: HEK293-NOX4, Amplex Red H2O2 fluorescence, 45 min; higher = more signal, called active from +8 up or from −8 down
# Sequence of NADPH oxidase 4 (Homo sapiens) (Q9NPH5 whole entry, looked up): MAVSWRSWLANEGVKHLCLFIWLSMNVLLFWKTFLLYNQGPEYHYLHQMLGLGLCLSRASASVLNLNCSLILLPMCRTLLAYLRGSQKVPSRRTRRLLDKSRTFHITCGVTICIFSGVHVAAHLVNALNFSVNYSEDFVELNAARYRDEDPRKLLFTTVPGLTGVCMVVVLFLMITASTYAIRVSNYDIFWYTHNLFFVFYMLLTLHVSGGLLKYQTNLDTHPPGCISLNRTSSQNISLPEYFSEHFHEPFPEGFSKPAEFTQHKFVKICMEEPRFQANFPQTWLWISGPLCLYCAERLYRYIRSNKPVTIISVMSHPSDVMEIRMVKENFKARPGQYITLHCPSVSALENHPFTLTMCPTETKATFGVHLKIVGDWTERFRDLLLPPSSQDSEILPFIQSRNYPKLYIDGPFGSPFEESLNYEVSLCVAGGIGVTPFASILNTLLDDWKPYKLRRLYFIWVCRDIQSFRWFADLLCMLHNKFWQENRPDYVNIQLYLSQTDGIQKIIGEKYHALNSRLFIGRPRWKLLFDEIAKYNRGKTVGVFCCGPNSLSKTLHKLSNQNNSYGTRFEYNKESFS
# [10] = molecular target: NADPH oxidase 5 (Homo sapiens) (UniProt Q96PH1); test: compounds shifting NOX5 Amplex Red fluorescence – cell-based, HEK293-NOX5, NOX inhibitor project, primary screen (AID 1161); conditions: HEK293-NOX5, ionomycin, 45 min, higher = more signal
# Sequence of NADPH oxidase 5 (Homo sapiens) (Q96PH1 whole entry, looked up): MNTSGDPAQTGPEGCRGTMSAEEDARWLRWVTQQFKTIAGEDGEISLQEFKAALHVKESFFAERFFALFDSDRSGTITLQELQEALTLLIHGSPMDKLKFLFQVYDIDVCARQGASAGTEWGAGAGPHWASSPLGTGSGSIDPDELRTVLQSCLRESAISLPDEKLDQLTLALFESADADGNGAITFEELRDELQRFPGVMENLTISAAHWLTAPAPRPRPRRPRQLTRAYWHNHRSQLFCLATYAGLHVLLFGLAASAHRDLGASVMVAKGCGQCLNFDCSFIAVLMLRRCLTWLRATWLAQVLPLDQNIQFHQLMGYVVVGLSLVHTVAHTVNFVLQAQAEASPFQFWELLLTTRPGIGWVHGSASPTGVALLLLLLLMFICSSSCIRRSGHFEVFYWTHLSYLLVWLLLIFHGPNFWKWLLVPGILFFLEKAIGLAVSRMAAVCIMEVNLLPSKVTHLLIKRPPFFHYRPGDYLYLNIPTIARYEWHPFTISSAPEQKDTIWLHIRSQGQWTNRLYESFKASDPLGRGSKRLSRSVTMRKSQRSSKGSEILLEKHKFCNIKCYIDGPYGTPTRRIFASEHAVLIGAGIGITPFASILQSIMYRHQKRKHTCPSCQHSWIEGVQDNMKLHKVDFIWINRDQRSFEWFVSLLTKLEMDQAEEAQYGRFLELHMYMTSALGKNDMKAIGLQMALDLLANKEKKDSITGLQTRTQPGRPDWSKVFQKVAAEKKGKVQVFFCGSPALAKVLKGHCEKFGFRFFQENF
# [11] = compound effects on lung adenocarcinoma cell viability – A549, calcein-AM fluorescence, 48 h, basal, profiling panel (AID 1162); conditions: higher = more signal; note: test concentration not given here
# [12] = compound effects on differentiated 3T3-L1 adipocyte viability – cell-based, 3T3-L1 adipocytes, calcein-AM fluorescence, 48 h, basal, profiling panel (AID 1163); conditions: 3T3-L1 adipocytes viability, higher = more signal; note: test concentration not given here
# [13] = compound effects on hepatocellular carcinoma cell viability – HepG2, calcein-AM fluorescence, 48 h, basal, profiling panel (AID 1164); conditions: higher = more signal; note: test concentration not given here
# [14] = compound effects on multiple myeloma cell viability – MM1S, calcein-AM fluorescence, 48 h, basal, profiling panel (AID 1165); conditions: higher = more signal; note: test concentration not given here
# [15] = calcein-AM signal in unstimulated myeloma cells – cell-based, calcein-AM fluorescence, 48 h, PK04 Diversity Set, profiling panel (AID 1166); conditions: RPMI8226 myeloma viability, higher = more signal;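 note: cells grown under basal conditions without added stimulus; test concentration not given here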
# [16] = JC-1 mitochondrial signal, unstimulated HepG2 cells – cell-based, JC-1 fluorescence, 24 h, 100 nL compound, profiling panel (AID 1167); conditions: HepG2 mitochondrial potential, higher = more signal; note: test concentration not given here
# [17] = JC-1 mitochondrial signal, unstimulated adipocytes – cell-based, JC-1 fluorescence, 3T3-L1 adipocytes, 24 h, 100 nL compound, profiling panel (AID 1168); conditions: JC-1 mitochondrial fluorescence, higher = more signal, called active from +8 up or from −8 down; note: test concentration not given here
# [18] = JC-1 mitochondrial signal, unstimulated myeloma cells – cell-based, JC-1 fluorescence, RPMI8226, 24 h, 100 nL compound, profiling panel (AID 1169); conditions: JC-1 mitochondrial potential fluorescence, higher = more signal; note: test concentration not given here
# [19] = JC-1 mitochondrial signal, unstimulated MM1S myeloma – cell-based, JC-1 fluorescence, 24 h, 100 nL compound, profiling panel (AID 1170); conditions: MM1S mitochondrial potential, higher = more signal; note: test concentration not given here
# [20] = resazurin metabolic signal in A549 cells – cell-based, resazurin fluorescence, 24 h, PK04 Diversity Set, profiling panel (AID 1171); conditions: A549 viability, higher = more signal, called active from +8 up or from −8 down; note: test concentration not given here
SMILES,z-score [1],composite z-score [2],z-score [3],z-score [4],z-score [5],z-score [6],z-score [7],z-score [8],z-score [9],z-score [10],z-score [11],z-score [12],z-score [13],z-score [14],z-score [15],z-score [16],z-score [17],z-score [18],z-score [19],z-score [20]
C=CCNC(=O)[C@@H]1[C@H]2C(=O)O[C@H](c3ccccc3)[C@H](c3ccccc3)N2[C@H](c2ccc(O)cc2)[C@@]12C(=O)Nc1ccc(C#CCNC(N)=O)cc12,-1.29 (inactive),0.186,0.448 (inactive),-0.261 (inactive),-0.519 (inactive),0.32 (inactive),-0.203,0.334 (inactive),-0.211 (inactive),0.0297,0.0067,1.09,0.767,-0.925,-0.179,-1.14,-1.07 (inactive),-0.994,0.435,0.552 (inactive)
COc1ccc([Si](C)(C)[C@@H]2[C@@H](CC(=O)N3CCC[C@H]3CO)O[C@]3(C(=O)N(c4ccccc4)c4ccccc43)[C@H]2C)cc1,2.66 (inactive),-0.0718,0.616 (inactive),-0.748 (inactive),1.1 (inactive),-1.44 (inactive),0.499,2.54 (inactive),1.74 (inactive),2.4,1.61,0.93,-0.259,-0.011,0.17,1.29,-0.181 (inactive),-0.277,-0.544,1.13 (inactive)
COc1ccc(CCNC(=O)[C@@H]2c3ccccc3C(=O)N(Cc3ccccc3Cl)[C@H]2c2ccc(CO)cc2)cc1,-0.497 (inactive),-0.0999,3.59 (inactive),0.474 (inactive),0.209 (inactive),-0.11 (inactive),-0.144,-3.49 (inactive),0.151 (inactive),-2.46,1.37,0.789,0.332,-0.897,-0.474,1.64,0.716 (inactive),-0.0929,1.42,1.22 (inactive)
CC(C)C(O)C1C=CC2C(=O)NC(=O)C2N1Nc1ccc(Cl)cc1Cl (stereo not given),-1.3 (inactive),-0.114,1.41 (inactive),0.648 (inactive),-0.782 (inactive),0.997 (inactive),-1.23,-0.714 (inactive),-4.39 (inactive),-3.83,-1.06,-0.699,-0.401,-0.687,-0.644,-2.25,-1.12 (inactive),-0.161,-0.143,-0.883 (inactive)
COC(=O)[C@]1(CCC(=O)OC(C)(C)C)N=C(c2ccc(OCCCO)cc2)O[C@@H]1c1ccccc1CN=[N+]=[N-],-1.68 (inactive),0.235,30.3 (active),28.3 (active),-0.615 (inactive),5.71 (inactive),-0.0021,-3.48 (inactive),-1.72 (inactive),-2.41,-2.13,-0.354,-3.03,-3.55,-3.95,-1.93,-0.718 (inactive),-1.16,-2.7,-2.22 (inactive)
CC(C)(C)OC(=O)CC[C@]1(C(=O)N2CCOCC2)N=C(c2ccc(OCCCO)cc2)O[C@H]1c1ccccc1N=[N+]=[N-],1.52 (inactive),0.171,33 (active),31.2 (active),1.75 (inactive),2.8 (inactive),-0.435,-1.71 (inactive),-0.279 (inactive),-1.94,0.901,0.232,0.556,-0.474,-0.337,1.27,3.46 (inactive),-0.252,0.103,1.03 (inactive)
CC1CC/C=C\[C@H]2OC34C=CCN(Cc5ccccc5)C(=O)[C@H]3N(CCCO)C(=O)[C@@H]4C2C(=O)O1 (stereo not given in full),0.144 (inactive),-0.147,0.329 (inactive),-0.093 (inactive),-0.316 (inactive),-0.254 (inactive),-0.102,1.66 (inactive),0.366 (inactive),3.18,-0.0905,0.324,-0.0453,-0.142,0.197,0.0693,0.237 (inactive),-0.0499,1.68,-0.433 (inactive)
COc1ccc([Si](C)(C)[C@@H]2[C@@H](CCO)O[C@]3(C(=O)N(Cc4ccc(N(C=O)c5ccccc5)cc4)c4ccccc43)[C@H]2C)cc1,-0.482 (inactive),-0.06,4.33 (inactive),2.33 (inactive),0.287 (inactive),1.7 (inactive),0.257,1.07 (inactive),1.52 (inactive),2.89,-0.844,-0.193,-3.46,-1.94,-3.9,-0.164,0.21 (inactive),-0.95,-1.26,-2.71 (inactive)
COc1ccc(-c2cc3c(c(-c4ccc(Oc5ccccc5)cc4)n2)[Si](C(C)C)(C(C)C)OC3)cn1,-1.14 (inactive),0.0004,2.85 (inactive),1.54 (inactive),0.208 (inactive),0.85 (inactive),-0.837,0.476 (inactive),0.412 (inactive),0.179,-0.599,-0.377,0.645,-1.19,-1.75,-1.43,-0.47 (inactive),-0.845,-0.973,1.07 (inactive)
COCCOC(=O)N1C(=O)[C@@]2(c3cc(C#CCC(C(=O)OC)C(=O)OC)ccc31)[C@H](c1ccccc1OCCO)N1[C@H](c3ccccc3)[C@H](c3ccccc3)OC(=O)[C@H]1[C@@H]2C(=O)NC[C@H](O)c1ccccc1,-0.165 (inactive),0.557,1.95 (inactive),1.35 (inactive),-0.0048 (inactive),0.781 (inactive),0.213,1.57 (inactive),1.07 (inactive),1.41,-0.0256,0.821,0.015,-3.44,-3.9,-0.187,2.16 (inactive),-0.776,-1.81,-0.55 (inactive)
C=CCNC(=O)[C@@H]1[C@H]2C(=O)O[C@H](c3ccccc3)[C@H](c3ccccc3)N2[C@H](c2ccc(O)cc2)[C@@]12C(=O)N(C(=O)OCCOC)c1ccc(C#CCNC(N)=O)cc12,0.411 (inactive),0.0012,0.691 (inactive),-0.836 (inactive),0.537 (inactive),-1.18 (inactive),1.32,1.08 (inactive),0.438 (inactive),0.421,0.978,0.921,0.866,0.768,1.09,-0.194,-0.323 (inactive),0.383,0.751,-0.645 (inactive)
O=C1C2C=CC(C(O)CCc3ccccc3)N(Nc3ccccc3F)C2C(=O)N1c1ccccc1 (stereo not given),-0.383 (inactive),-0.322,1.87 (inactive),1.15 (inactive),0.517 (inactive),0.807 (inactive),-0.638,0.236 (inactive),-0.452 (inactive),-0.449,-0.804,0.255,-0.31,0.596,-1.46,-0.257,0.377 (inactive),-0.448,-0.515,0.387 (inactive)
O[C@@H](Cc1ccccc1)[C@H]1C2C=CCCC=C2CN1Cc1cccc(Cl)c1 (stereo not given in full),1.31 (inactive),0.0701,2.58 (inactive),0.499 (inactive),1.33 (inactive),0.108 (inactive),0.399,-0.318 (inactive),-1.27 (inactive),-0.609,0.675,-0.0495,1.31,-3.23,-2.25,-0.241,-0.173 (inactive),-0.771,-2.86,-0.462 (inactive)
Cc1ccc(S[C@]2(C(=O)NC3CC3)CC(=O)N(Cc3ccccc3)[C@@H]2c2ccc(CO)cc2I)cc1,1.24 (inactive),0.238,7.63 (inactive),1.12 (inactive),-0.282 (inactive),0.401 (inactive),0.402,1.7 (inactive),-1.16 (inactive),1.1,2.11,0.388,0.935,-1.99,-2.06,1.55,0.679 (inactive),-0.525,-1.26,0.618 (inactive)
O=C1O[C@H](c2ccccc2)[C@H](c2ccccc2)N2[C@H]1[C@@H](C(=O)N1CCCCCCC1)[C@]1(C(=O)Nc3ccc(C#CCCO)cc31)[C@H]2c1ccccc1OCCO,0.609 (inactive),2.89,1.54 (inactive),1.19 (inactive),2.13 (inactive),0.565 (inactive),-0.319,1.31 (inactive),0.959 (inactive),1.67,0.405,0.911,0.518,-1,-3.71,0.42,0.757 (inactive),-1.3,-1.11,0.458 (inactive)
CO[C@H]1O[C@H](CO)[C@@H](OC(=O)Nc2ccccc2)[C@H](OC(=O)Nc2ccccc2)[C@@H]1OC(=O)Nc1ccccc1,-0.24 (inactive),-0.369,6.99 (inactive),1.35 (inactive),0.111 (inactive),1.18 (inactive),0.725,-3.38 (inactive),-0.394 (inactive),-1.13,-1.36,0.875,-1.68,-1.81,-1.98,-0.523,0.348 (inactive),-1.07,0.0816,-2.01 (inactive)
COCCOC(=O)N1C(=O)[C@@]2(c3cc(C#CC4(O)CCCCCC4)ccc31)[C@H](c1ccc(OCCO)cc1)N1[C@H](c3ccccc3)[C@H](c3ccccc3)OC(=O)[C@H]1[C@@H]2C(=O)N1CCN(c2ncccn2)CC1,-0.393 (inactive),0.813,7.73 (inactive),2.47 (inactive),0.493 (inactive),1.12 (inactive),-0.537,1.61 (inactive),0.854 (inactive),1.83,-0.147,-0.507,-0.0949,-0.373,0.182,-0.643,0.295 (inactive),-0.266,-1.19,-0.473 (inactive)
